About 2,700 (4%) of roughly 68,000 compounds showed an effect of 50% or more. The sample as a whole holds a higher share of strong results than the screen did.

This assay relates to Plasmodium berghei. The assay is described as follows: Screen against P. berghei liver stage (PbLuc), transformed with Luciferase, at 2uM. Format: functional, HepG2. The following applies: tested at 2 uM.
Regarding `CCOCc1cccc(S(=O)(=O)Nc2ncc(C)s2)c1`, the INHIBITION came out at 44.59%. Regarding `Cc1cnc(N2CCC3(CCCN3C(=O)c3ccco3)CC2)nc1`, the INHIBITION is on record as 26.01%. With `Cc1ccc2nc(C)cc(C(=O)NC(C)c3nnn[nH]3)c2c1` (configuration not stated) the figure was -67.78%; with `CCN(C)C1CCCc2nc(C)sc21` (configuration not stated), 9.52%. Regarding `Cc1ccnn1CC(=O)N1CCN(C2CCc3ccccc3C2)CC1` (configuration not stated), the INHIBITION is listed as 46.02%. As to `Cc1cn2c(n1)CCC(NC(=O)CCOc1cccc(F)c1)C2` (configuration not stated), the INHIBITION is -34.22%. Then `COc1ncccc1NC(=O)N(Cc1ccc(C)o1)C1CC1`, with 51.21%; and `O=C(c1cccn1Cc1cccs1)N1CCC(C(=O)N2CCCC2)CC1`, with 17.42%; and `CCSC1(CNc2ncc(Br)cn2)CCOCC1`, with 13.53%. Then `CS(=O)(=O)N1CCCCC12CCCN(Cc1nccs1)C2` (configuration not stated), with -14.74%; and `O=C1CC(NS(=O)(=O)N2CCOCC2)CN1Cc1ccccc1` (configuration not stated), with 21.22%. Then `Cc1ccnn1CCC(=O)N1CCC(c2cnccn2)CC1`, with 55.74%. With `O=C(c1ccno1)N1CCO[C@]2(CCC[C@@H]2COCc2ccncc2)C1`, the INHIBITION is 64.99%. Then `CCc1nccn1C1CCCN(C(=O)c2ccc3nncn3c2)C1` (configuration not stated), with -32.49%.

Consider `CC(C)C(=O)N1CCC2(CC1)NC(=O)[C@H]1CN(Cc3cccnc3)C[C@H]12`, for which the INHIBITION is 37.54%.

For the compound `CCc1nc(CN(C(C)=O)C2CCN(CCc3ccncc3)C2)no1` (configuration not stated), the INHIBITION came out at -21.22%. Then `COCC(=O)N1CCN(C(=O)CCc2ccsc2)CC1`, with 67.28%. Then `c1ccc(Cc2noc(CN3CCOC(Cn4cccn4)C3)n2)cc1` (configuration not stated), with -0.6%; and `CC(C)(C)c1cnc(CN2CCCC2Cn2cccn2)o1` (configuration not stated), with -50.72%; and `COc1ccc(SC(C)C(=O)N2CCC(O)CC2)cc1` (configuration not stated), with -0.39%.

On to `COc1ccc(CN2CCc3nc(C4CCCCN4C)ncc3C2)cc1` (configuration not stated), for which the INHIBITION was found to be -8.87%. Then `Cc1nc(CO[C@@H]2CN(Cc3ccsc3)[C@@H]3COC[C@@H]32)cs1`, with 24.43%; and `N[C@@H]1CCN(Cc2ccccc2CS(=O)(=O)c2ccccc2)C[C@H]1O`, with 83.98%; and `CCN(Cc1cc(F)c(OC)c(Cl)c1)Cc1nc(COC)no1`, with -20.98%.

In the case of `O=C(Cn1cccn1)NCC1CCN(Cc2cc3ccccc3[nH]2)C1` (configuration not stated), the INHIBITION turned out to be -0.59%. Turning to `O=C(N1CCCC(n2cncn2)C1)C1(c2ccc(Cl)cc2)CCC1` (configuration not stated), the INHIBITION is 45.83%. With `O=C1COC2(CCN(Cc3nccs3)CC2)CN1CC1CC1` the figure was 7.86%. With `O=C(NCc1cccnc1)[C@@H]1CC[C@@H]2[C@@H](CCN2c2ncccn2)O1` the figure was 25.5%; with `CSCC[C@H](N)C(=O)NCc1cc2n(n1)CCCN(C1CCCCC1)C2`, -46.68%. With `CCCN1CCN(S(=O)(=O)c2ccccc2OC)[C@H]2CS(=O)(=O)C[C@H]21` the figure was 52.45%; with `Cc1ccc(CNCC2CNc3cc(C)nn3C2)cn1` (configuration not stated), 4.19%.

For `CCOc1ccc(C(=O)Nc2c(C)nc3ccc(Cl)cn3c2=O)cc1`, the INHIBITION was 27%.

Regarding `O=S(=O)(Nc1cnn(C2CCOCC2)c1)c1ccc(F)c(F)c1`, the INHIBITION came to -38.4%.

For the compound `COc1cccc(CN2C[C@@H]3COC[C@]3(CNC(=O)C3CC3)C2)c1`, the INHIBITION is given as -9.07%. Consider `Cn1cccc1C(=O)N1CCO[C@@H]2CN(Cc3ccco3)C[C@@H]2C1`, for which the INHIBITION is 35.64%. Then `COC(=O)N1CCCC(C(=O)NCc2cc3cccc(OC)c3o2)C1` (configuration not stated), with 33.01%; and `COc1ccc(CC(=O)N2CC[C@H](CO)[C@H](O)C2)c(OC)c1`, with 26.93%; and `CNC(=O)C1CCN(c2ncc3c(n2)CCN3c2ccccc2)C1` (configuration not stated), with 51.96%. With `COc1ccccc1CC(=O)NS(=O)(=O)c1ccc(C(N)=O)cc1` the figure was 1.5%; with `CCn1cnnc1CCNC(=O)c1ccc(F)c(Br)c1`, 2.9%; with `CCOc1ccccc1N1CCN(C(=O)NCc2cc[nH]n2)CC1`, 56.02%. Then `O=C(NCCc1nnc2n1CCCCC2)N1CCC2(CCCC2)CC1`, with 55.36%. As for `COc1ccc(C(=O)C2CCCN(c3cnccn3)C2)c(C)c1` (configuration not stated), the INHIBITION was 16.87%. With `CC1(C)Oc2ccc(NC(=O)c3ccc(=O)[nH]n3)cc2O1` the figure was 10.43%. Then `COc1ccccc1C1(CNc2cc(C(=O)N(C)C)ccn2)CC1`, with 33.78%; and `CC(c1ccc(S(C)(=O)=O)cc1)N(C)C(=O)c1ccccc1I` (configuration not stated), with 6.85%. With `CC[C@H](CO)NC(=O)c1coc(COc2ccccc2F)n1` the figure was -9.75%; with `Cc1nc(C)c(-c2ccn(CC(=O)Nc3cnn(C)n3)n2)s1`, 8.05%. Consider `c1cnc(N2CCC3(CCCN(Cc4ccncc4)C3)CC2)nc1`, for which the INHIBITION is 4.89%. As for `Cc1c(-c2cnn(C)c2)nc(N)c(C#N)c1-c1ccc(CO)o1`, the INHIBITION amounted to 55.7%.

As to `Cc1ccc(CC(=O)N2CCCC(c3ccn[nH]3)C2)cn1` (configuration not stated), the INHIBITION was determined as -5.3%. As for `c1cnn(CC2CN(Cc3noc(C4CC4)n3)CCO2)c1` (configuration not stated), the INHIBITION is given as -28.51%.

Turning to `CCn1cc(Cl)c(C(=O)NCCCO)n1`, the INHIBITION stood at 12.84%. With `Cc1occc1C(=O)N1CC[C@@H](N2CCOCC2)[C@@H]1Cc1ccccc1` the figure was -23.67%; with `Cc1nc2cc(O)nn2c(C)c1CCC(=O)N(C)Cc1ccccc1`, 37.41%.

As to `CCCN1CCC(C(=O)NCCN(CC)c2ccccc2C)CC1`, the INHIBITION is given as -5.9%. Then `Cc1cnc2c(S(=O)(=O)NCC3CC3)cccc2c1`, with 51.94%; and `Cc1cc(C(=O)N2CCOC[C@H](Oc3cccnc3)C2)c(C(F)(F)F)o1`, with 19.42%. With `C=C(C)CN(Cc1cccc(O)c1)C1CCC(O)CC1` (configuration not stated) the figure was 6.55%.

For the compound `Cc1cccc(-n2ncc3c2CCCC3NCC(C)(C)CO)c1C` (configuration not stated), the INHIBITION is 45.82%.

Take `Cc1c(CN2CCCC(C(=O)Nc3ccccc3)C2)cc(C#N)n1C` (configuration not stated): the INHIBITION is given as 9.63%. For `C1CCC(c2nnc3sc(C4CCOC4)nn23)C1` (configuration not stated), the INHIBITION was 4.12%.

Regarding `COC(=O)C1CN(CC(=O)Nc2cccc(OC)c2)c2ccccc21` (configuration not stated), the INHIBITION amounted to 43.88%.

With `COc1ccc(-c2cn([C@H](CO)CC(C)C)nn2)cn1`, the INHIBITION amounted to 79.9%. Turning to `CC(C(=O)NCc1ccc(N2CCNC(=O)C2)cc1)c1cccs1` (configuration not stated), the INHIBITION is given as -25.44%. With `COCCC1(CNC(=O)Nc2ccnc(C)c2)CCCC1` the figure was -37.69%; with `CC(C)n1ccc(C(=O)NCC(O)c2c(Cl)cccc2Cl)n1` (configuration not stated), -6.2%.

For the compound `CN(Cc1cccnc1)C(=O)NC1CCN(Cc2ccccn2)CC1`, the INHIBITION is reported as -37.28%. Take `CC(C)C(O)C(C)(C)CNC(=O)NCc1ccc(-n2cncn2)cc1` (configuration not stated): the INHIBITION amounted to 53.19%.

On to `CCc1ccc(C(=O)N2CCCC(CNS(C)(=O)=O)C2)o1` (configuration not stated), for which the INHIBITION is listed as -23.94%. Then `CCCSCC(=O)N1CCC2(CC1)CC(c1ccccc1)CN(C)C2` (configuration not stated), with 33.16%.

With `OCC1(Cc2ccc(F)cc2F)CCCN(Cc2ccncc2)C1` (configuration not stated), the INHIBITION is 61.48%. Turning to `CC(C)c1csc(C2CCCN(C(=O)Cn3ccccc3=O)C2)n1` (configuration not stated), the INHIBITION was found to be 54.92%. Then `Cn1cc(CN2CCO[C@H]3CN(Cc4ccsc4)C[C@H]32)cn1`, with 1.88%; and `CS(=O)(=O)N1C[C@@H](Oc2ccccn2)[C@H]2OCCC[C@H]21`, with 50.72%. Then `Cc1ccccc1C(C(=O)N(C)CCc1cn[nH]c1)N(C)C` (configuration not stated), with -102.03%; and `Cn1nc(C(=O)N2CCC(Oc3ccc(C#N)cn3)CC2)ccc1=O`, with 37.08%; and `Cc1cncc(C(=O)N2CCC3(CCCN(c4nncs4)C3)C2)c1` (configuration not stated), with -39.92%. Then `CCc1c(C)[nH]c(C(C)(C)N)nc1=O`, with -33.81%; and `CC(C)NC(=O)C1CCc2nnc(CNC(=O)c3cccnc3)n21` (configuration not stated), with 37.62%; and `CC(C)Nc1nc2c(c(NC3CC3)n1)CCN(C1CCOCC1)CC2`, with 4.95%. As for `CC(=O)N1CCn2c(nnc2C2CCCCN2Cc2ccccc2Cl)C1` (configuration not stated), the INHIBITION is given as -46.48%. Then `Cc1cc(C(=O)NCCc2c(C)nn(C)c2C)nc(N2CCCCC2)n1`, with 52.82%. Then `Cc1cn(CCn2ccnc2-c2sccc2C)nn1`, with 59.08%. Then `O=C(COc1cccc2c1CCC2=O)NCCc1cccs1`, with -27.22%; and `COCCN(C/C=C/c1ccccc1)Cc1ncc[nH]1`, with -14%. As for `Cc1nn(C)cc1C1=NS(=O)(=O)N(C)C(C(=O)Nc2ccc(Cl)cc2)=C1`, the INHIBITION is -13.02%. For the compound `CCc1nc(CN2CCCC(NCc3cnc(C)s3)C2)no1` (configuration not stated), the INHIBITION stood at 77.57%.

`CC(C)(C)CCN1CCN(c2snc(Cl)c2C#N)CC1`: the INHIBITION came to 58.29%. With `CN(c1ccc(F)cc1)S(=O)(=O)c1cc2c(c(C(=O)O)c1)OCCO2`, the INHIBITION came to 26.75%. As for `CC(=O)N1CCc2ccc(NC(=O)c3cn(C)nn3)cc2C1`, the INHIBITION stood at 29.65%. For the compound `COCCN1CCOCC2(CCN(c3cnccn3)CC2)C1`, the INHIBITION was determined as 50.85%.

As to `Nc1nc(C2CCN(C(=O)c3cncs3)CC2)cs1`, the INHIBITION is on record as 0.14%.

As to `Cc1noc(-c2ccc(N3CCCC(C(=O)c4nccn4C)C3)nc2)n1` (configuration not stated), the INHIBITION amounted to 58.53%. With `COCc1ncc(-c2nccn2CCN(C)C)cn1` the figure was -24.39%; with `CCCc1nc(CN2CCOC(Cn3cncn3)C2)cs1` (configuration not stated), 53.98%; with `CNC(=O)c1ccc(NC(=O)NC(C)c2cc(C)oc2C)c(C)c1` (configuration not stated), 41.05%. As for `Cc1cc(CNC(=O)N2CCN(Cc3ccccc3)C[C@H]2C)on1`, the INHIBITION is -4.53%.

For the compound `CN(CC1Cc2ccccc2CN1C)C(=O)CSc1ccccn1` (configuration not stated), the INHIBITION was 35.54%. Then `COc1cccc(-c2n[nH]cc2C(=O)NC(C)CC(=O)O)c1` (configuration not stated), with 1.06%; and `CCOC(=O)N1CCN(C(=O)c2cc(-c3ccc(C)cc3)on2)CC1`, with 21.28%. Turning to `CC(C)c1nn(C)c(N(C)C)c1CNCc1ccnn1C`, the INHIBITION turned out to be 32.93%. With `COc1cccc2c1ccn2CCNC(C)=O` the figure was -7.17%. For `CC(CNC(=O)c1cc(Cl)ccc1I)N1CCCC1` (configuration not stated), the INHIBITION is 10.11%. `CN(C)Cc1cnc2n1CCN(C(=O)Cc1cccc(F)c1)CC2`: the INHIBITION stood at 54.82%. With `CCn1cc(S(=O)(=O)Nc2nc3c(s2)CCCC3)cn1` the figure was 23.02%; with `CC(NC1CCN(CCS(C)(=O)=O)CC1)c1ccc(Cl)cc1` (configuration not stated), -26.72%.

Values taken from ChEMBL document CHEMBL4513216, “Probing the Open Global Health Chemical Diversity Library for Multistage-Active Starting Points for Next-Generation Antimalarials” (ACS Infect Dis, 2020).
